Compound activity (PubChem)
Most compounds without a hit are left out; they make up all but 9.2% or so of the library.
HTT ATP protect = protects HTT-Q103 PC12 cells, measured by ATP | Potency, µM (doses to about 56.4 µM), usual class: activators | 230,000 tested, 0.14% active | AID 1471 | PC12 HTT-Q103 induced, cytoprotection, ATP luminescence, 40 h; active = well fitted curve in the direction sought with a large enough effect; inconclusive = small, poorly fitted or top-dose-only effect, or another doubt; inactive = no such curve, though single readings can be large; an effect the other way counts as inactive or inconclusive; note: nearly all actives have a fitted effect of over 45% in size
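Quantitative HTS on tebufenozide-induced (100 nM) PC12 cells expressing HTTQ103 exon 1–GFP; compounds tested as a concentration series; survival measured via cellular ATP.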
HTT aggregate = mutant huntingtin aggregation inhibition. PC12 HttQ103-GFP aggregates, Acumen cytometry, 40 h. Potency, µM (series often up to 46.1 µM), hits mostly inhibitors. 220,000 tested, 1.1% active. AID 1688; active = well fitted curve in the direction sought with a large enough effect; inconclusive = small, poorly fitted or top-dose-only effect, or another doubt; inactive = no such curve, though single readings can be large; an effect the other way counts as inactive or inconclusive; note: nearly all actives have a fitted effect of over 60% in size
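Steps: seed 1500 PC12 HTTQ103-GFP cells/well; add tebufenozide, 100 nM final; add compound titration; add ATPLite reagent; quantify GFP aggregates by laser scanning cytometry.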
HPGD inh = HPGD (human) dehydrogenase inhibition. Potency, µM, hits mostly inhibitors. purified HPGD, NADH fluorescence kinetic, PGE2 substrate. P15428. 150,000 tested, 4.3% active
Target sequence (P15428 whole entry, looked up): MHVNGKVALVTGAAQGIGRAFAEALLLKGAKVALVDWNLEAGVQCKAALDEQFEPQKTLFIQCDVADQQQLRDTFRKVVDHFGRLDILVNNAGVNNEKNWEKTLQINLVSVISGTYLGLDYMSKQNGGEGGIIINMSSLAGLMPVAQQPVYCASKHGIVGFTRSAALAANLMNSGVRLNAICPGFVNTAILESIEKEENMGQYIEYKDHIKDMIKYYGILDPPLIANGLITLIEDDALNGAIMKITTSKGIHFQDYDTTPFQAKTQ
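NADH formation kinetics: reaction with 30 uM PGE2 and 1 mM NAD+ (final), 20 nM enzyme, Tris-HCl pH 8 with Tween 20, after 15 min compound preincubation at room temperature. Fluorescence change, last versus first of five reads.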
Lamin A splicing = LMNA splicing modulation. Potency, µM (doses to about 46.1 µM), actives largely listed as inhibitors. AID 1487. 200,000 tested, 0.01% active. HeLa LMNA splicing GFP/RFP minigene ratio, 48 h; active = well fitted inhibition curve with a large enough effect in the signal ratio, with a control signal flat, not every such curve was filed as active; inconclusive = small, poorly fitted or top-dose-only effect, or effect the other way, or a change in a side signal; the % refers to the signal ratio
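S3 HeLa cells stably expressing lamin A-EGFP splicing minigene plus DsRed2, 600 cells/well, 48 h compound exposure at 37C. Laser-scanning cytometry; analysed as GFP (500-530 nm)/RFP (575-640 nm) total intensity ratio; 0.5% DMSO vehicle.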
KDM4E inh = JMJD2E (human) inhibition. B2RXH2. JMJD2E catalytic domain, FDH-coupled NADH fluorescence (FDH is formaldehyde dehydrogenase). Potency, µM (series often up to 57.1 µM), usual class: inhibitors. 230,000 tested, 1.6% active; note: nearly all actives have a fitted effect of over 50% in size
ALDH1A1 block = inhibitors of human aldehyde dehydrogenase 1A1 | P00352 | Purified ALDH1A1, NADH fluorescence, propionaldehyde substrate | Potency, µM (top dose mostly 75.3 µM), most hits filed as inhibitors | 220,000 tested, 7.3% active
Target sequence (P00352 whole entry, looked up): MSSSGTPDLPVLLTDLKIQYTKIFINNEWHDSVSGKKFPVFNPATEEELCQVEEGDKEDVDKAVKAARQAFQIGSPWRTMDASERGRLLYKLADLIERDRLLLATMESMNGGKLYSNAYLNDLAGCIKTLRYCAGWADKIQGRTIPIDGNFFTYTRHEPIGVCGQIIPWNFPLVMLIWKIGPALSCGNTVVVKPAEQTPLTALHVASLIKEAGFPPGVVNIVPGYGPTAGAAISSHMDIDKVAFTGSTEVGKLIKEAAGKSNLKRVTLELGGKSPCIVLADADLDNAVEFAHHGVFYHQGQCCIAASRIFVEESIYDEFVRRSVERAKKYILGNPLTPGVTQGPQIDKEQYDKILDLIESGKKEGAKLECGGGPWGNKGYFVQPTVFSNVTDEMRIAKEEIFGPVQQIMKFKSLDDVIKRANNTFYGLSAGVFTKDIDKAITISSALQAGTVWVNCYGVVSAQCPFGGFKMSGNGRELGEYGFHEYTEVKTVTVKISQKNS
Large screens that a line does not name were inactive. Unless noted, calls come from the whole dose curve; as a rule, active = well fitted inhibition curve with a large enough effect (not every such curve was filed as active); inconclusive = small, poorly fitted or top-dose-only effect, or another doubt; inactive = no such curve, though single readings can be large or run the other way.

CCCCCCC(=O)N(O)C1CC(=O)N(Cc2ccccc2)C1=O (stereo not given)	HTT aggregate inconclusive, HPGD inh 18µM, Lamin A splicing inconclusive, KDM4E inh inconclusive, ALDH1A1 block 3.5µM
COc1ccccc1Nc1nc(-c2sc(NC(=O)c3ccccc3)nc2C)cs1	HPGD inh inconclusive, ALDH1A1 block 13µM
CC[n+]1c(/C=C/N(C)c2ccccc2)oc2ccc(F)cc21	HTT aggregate inconclusive, Lamin A splicing inconclusive, KDM4E inh inconclusive, ALDH1A1 block 14µM
O=S1(=O)N=C(Nc2ccc(N3CCOCC3)cc2)c2ccccc21	none
O=C(NCc1ccccc1)c1cccc(NS(=O)(=O)c2cccc3cccnc23)c1	ALDH1A1 block 0.501µM
CCCN(CCC)C1CC(=O)N(Cc2ccccc2)C1=O (stereo not given)	ALDH1A1 block 11µM
COc1ccc(-c2nn(-c3ccccc3)cc2/C=C/C(=O)N2CCN(c3ccccn3)CC2)cc1	HTT aggregate inconclusive, KDM4E inh inconclusive, ALDH1A1 block inconclusive (no result: HPGD inh, Lamin A splicing)
Oc1ccccc1N=Nc1ccccc1O	HTT aggregate inconclusive, Lamin A splicing inconclusive, KDM4E inh 31.6µM (no result: HPGD inh)
Cc1ccc2c(CC(=O)NCc3ccc4c(c3)OCO4)coc2c1	ALDH1A1 block 4.5µM
O=C1OC(/C(=C\Nc2ccc(F)cc2F)[N+](=O)[O-])c2ccccc21 (stereo not given)	HTT aggregate inconclusive, ALDH1A1 block inconclusive (no result: HPGD inh, Lamin A splicing)
O=C(CSc1nnc([C@@H]2CCCN2)o1)c1ccc(Cl)cc1	ALDH1A1 block 22µM
COc1ccccc1OCCNc1cc(N2CCCCC2)ccc1[N+](=O)[O-]	HTT aggregate inconclusive, Lamin A splicing inconclusive, ALDH1A1 block 18µM
CCNS(=O)(=O)c1ccc(CCC(=O)NCCc2ccc(OC)cc2)cc1	ALDH1A1 block inconclusive (no result: HTT ATP protect, HPGD inh, Lamin A splicing)
C/C(=N\NC(=O)c1ccc(CSc2nc(C)cc(C)n2)cc1)c1ccco1	ALDH1A1 block inconclusive (no result: HPGD inh)
Cc1ccc(C(=O)CN2C(=O)c3ccccc3S2(=O)=O)cc1	none (no result: HPGD inh, Lamin A splicing)
O=C(CSc1nc2ccccc2[nH]1)NC1CCCc2ccccc21 (stereo not given)	none
C=C(C)C(=O)OCCCCCCCCCC	none (no result: HTT aggregate, Lamin A splicing, KDM4E inh)
CCCCN(CC)C(=O)CN1C(=O)c2ccccc2C1=O	none
CC1(C)CC(=O)C(N=Nc2cc(C(F)(F)F)ccc2Cl)=C(O)C1	ALDH1A1 block 1.4µM (no result: HPGD inh)
O=C(O)C1CC=CCC1C(=O)Nc1cccc(Cl)c1 (stereo not given)	ALDH1A1 block 18µM
C[C@@]12CCC(=O)C=C1CC[C@@H]1[C@@H]2[C@H](O)C[C@]2(C)[C@@H]1CC[C@]2(O)C(=O)COC(=O)CCC(=O)O	none (no result: HTT aggregate, HPGD inh, Lamin A splicing, KDM4E inh, ALDH1A1 block)
O=C(CSc1ncnc2nc[nH]c12)Nc1ccccc1C(F)(F)F	HPGD inh 8.91µM
O=C(NCC1CCCO1)c1csc2c1CCCC2 (stereo not given)	HPGD inh 20µM
CCC(=O)NC(=S)Nc1ccc(NC(=O)c2cc3ccccc3o2)c(OC)c1	KDM4E inh inconclusive (no result: HPGD inh)
CCOC(=O)n1cc(-c2cnc(CNC(=O)C(C)(c3ccccc3)c3ccccc3)o2)c2ccccc21	Lamin A splicing inconclusive (no result: HTT ATP protect)
C[C@@]12CCC3c4ccc(OC5C=CC(c6ccccc6)OC5CO)cc4CCC3C1CCC2=O (stereo not given in full)	HTT ATP protect inconclusive (no result: HTT aggregate, HPGD inh, Lamin A splicing, KDM4E inh)
O=C(On1c(-c2ccccc2)nc2ccccc2c1=O)c1ccco1	HPGD inh inconclusive, KDM4E inh 20µM, ALDH1A1 block 8.9µM
COCc1cc(C)nc2sc(C(=O)OC)c(N)c12	none
CCOc1cc(CNC(=O)c2ccc3c(c2)nc2n3CCCCC2)ccc1OC	none (no result: HTT ATP protect, HTT aggregate, HPGD inh, KDM4E inh, ALDH1A1 block)
COC(=O)c1cc(NC(=O)c2c(F)c(F)c(F)c(F)c2F)cc(C(=O)OC)c1	none
O=S(=O)(NCCc1csc2nc(-c3ccccc3)nn12)c1cc(F)ccc1F	none (no result: HTT ATP protect, HTT aggregate, HPGD inh, KDM4E inh, ALDH1A1 block)
Cc1ccccc1NC(=S)/C(=C(\[O-])c1ccc(C)c([N+](=O)[O-])c1)[n+]1ccccc1	none
O=C(CC(SCc1ccco1)c1ccc(O)cc1)c1cccs1 (stereo not given)	ALDH1A1 block 12.6µM
CCOc1ccc(NC(=O)c2c(OC)cccc2OC)cc1	none (no result: HPGD inh, Lamin A splicing)
Cc1cc(Cl)ccc1OCC(=O)N1CCN(c2ncccn2)CC1	Lamin A splicing inconclusive, KDM4E inh inconclusive (no result: HPGD inh)
Cc1ccc(S(=O)(=O)/C(C#N)=C/c2c(N3CC(C)OC(C)C3)nc3c(C)cccn3c2=O)cc1 (stereo not given)	HPGD inh 2.2µM, ALDH1A1 block inconclusive
CCOc1cccc(-c2cc(C(=O)N/N=C/c3cccc(OC)c3O)[nH]n2)c1	none (no result: HTT ATP protect, HTT aggregate, Lamin A splicing, KDM4E inh)
COc1ccc(C(=O)/C(=C/c2cccs2)c2nc3ccccc3o2)cc1	HTT ATP protect inconclusive, HPGD inh 35µM, Lamin A splicing inconclusive, ALDH1A1 block 2µM
Cc1csc(Nc2cccc3ccccc23)n1	KDM4E inh inconclusive, ALDH1A1 block inconclusive (no result: HPGD inh)
Cc1ccccc1NC(=O)COc1ccc2c(c1)OC(C)(C)CC2=O	KDM4E inh inconclusive, ALDH1A1 block 14.1µM (no result: HPGD inh, Lamin A splicing)
Cc1ccc(NC(=S)Nc2ccc(C(C)C)cc2)cc1S(=O)(=O)N1CCCCCC1	HPGD inh inconclusive, Lamin A splicing inconclusive, ALDH1A1 block 18µM
COc1cccc(-n2c(SCc3cc(=O)oc4cc(O)c(O)cc34)nc3ccccc3c2=O)c1	HPGD inh inconclusive, KDM4E inh 13µM, ALDH1A1 block inconclusive
CC(C)CNC(=O)C(=O)Nc1c2c(nn1-c1ccccc1)CS(=O)(=O)C2	none (no result: HTT ATP protect, HTT aggregate, HPGD inh, KDM4E inh, ALDH1A1 block)
CCOC(=O)c1[nH]cnc1C(=O)Nc1ccccn1	ALDH1A1 block 0.25µM (no result: HPGD inh)
S=c1[nH]nc(-c2cccs2)n1Cc1ccccc1	Lamin A splicing inconclusive, KDM4E inh inconclusive, ALDH1A1 block inconclusive (no result: HPGD inh)
CC(=O)c1cc(CC=C(C)C)c(O)c(CC=C(C)C)c1O	none
O=C1OC(=O)c2c(Cl)c(Cl)c(Cl)c(Cl)c21	ALDH1A1 block inconclusive (no result: HTT aggregate, Lamin A splicing, KDM4E inh)
Cc1cccc(N2CCN(C(=S)c3ccccc3)CC2)c1	ALDH1A1 block inconclusive (no result: HPGD inh)
COc1cc(OC)cc(C(=O)NCC(=O)OC2CCOC2=O)c1 (stereo not given)	none
O=c1cc(N=Nc2ccc(O)cc2)[nH]c(=O)[nH]1	none (no result: HTT aggregate, Lamin A splicing, KDM4E inh)
CCn1c(Cc2ccccc2)nnc1SCC(=O)Nc1ccccc1N1CCOCC1	HTT aggregate inconclusive, Lamin A splicing inconclusive, ALDH1A1 block 8.91µM
Cc1ccc(OCC(=O)N/N=C/c2ccco2)cc1	ALDH1A1 block 28µM
Cc1ccc([N+](=O)[O-])cc1NC(=O)Nc1cccc(F)c1	none (no result: HPGD inh, Lamin A splicing)
